# Results: PubChem BioAssay AID1224860 (National Center for Advancing Translational Sciences (NCATS), 2016)
# Records with an inconclusive call do not appear. A number with no mark means an inactive call. Activity calls are given as the source filed them. Calls come from the whole dose curve; as a rule, active = well fitted cell-killing curve with a large enough effect; inconclusive = small, poorly fitted or top-dose-only effect; inactive = flat fitted curve, though single readings scatter.
# Experiment: Compound cytotoxicity measured by an ATP content assay as a counter-screen for lead compounds in human iPSC derived neural progenitor cells (hNPCs)
# Settings: human iPSC-derived NPC viability, ATP luminescence; series mostly up to 46.1 µM; activity, negative = cytotoxicity: at the top concentration
# Method: National Center for Advancing Translational Sciences [NCATS] Johns Hopkins University School of Medicine Florida State University Assay Overview: Many compounds can cause cytotoxicity at high compound concentrations. […] The compound cytotoxicity may also cause side effects or toxicity in human. Thus, the compound cytotoxicity needs to be measured in each cell type and each compound incubation time - same as these in the compound screening assay. The compound cytotoxicity can be measured by cell viability assays such as the ATP content assay. We use an ATP content assay kit for cell viability measurement. It measures ATP content (level) in human iPSC derived neural progenitor cells (hNPCs) using a luminescence readout that is proportional to viable cell numbers. Decrease in the luminescence signal after the compound treatment indicates reduced cell viability and cell death caused by compound treatment.
# Assay Protocol Summary: The medium for hNPCs consists of DMEM/F12, N2 supplement (ThermoFisher, Cat.# 17502048), NEAA (ThermoFisher, Cat. # 11140050), 2 ug/ml heparin, 2 uM cyclopamine, and B27 (ThermoFisher, Cat. # 17504044). The ATP content assay kit (PerkinElmer, Cat.# 6016731) was used to determine cell viability. The reagent was reconstituted and prepared as described by the manufacturer. Cells were seeded in 384- or 1536-well assay plates and cultured at 37 C with 5% CO2 for 16 to 20 hours. The typical cell seeding density in the 1536-well plate assay is 350 cells/well in 3 ul medium for hNPCs in the tissue cultured treated/PDL coated plates. Compounds were added to cells and incubated for a specific time such as 6, 24, or 72 hours before addition of the reagent mixture of the ATP content assay kit at 1:1 ratio. After incubation at room temperature for 10 minutes, the luminescence intensity in assay plates was measured using a ViewLux plate reader (PerkinElmer). […] The percentage inhibitions of the decreased cell viability by small molecules were then calculated that indicate compound cytotoxicity.
SMILES,Potency,"activity, negative = cytotoxicity"
Oc1ccc(/C=C/c2cc(O)cc(O)c2)cc1,9.75 µM (active),–
O=C(/C=C/c1ccc(O)cc1)c1ccc(O)cc1O,–,-5.73%
COc1ccc(-c2cc(=O)c3c(O)cc(O)cc3o2)cc1O,–,-5.38%
CC(C(=O)O)c1ccc(C(=O)c2ccccc2)s1 (stereo not given),–,-0.805%
CC(=O)Nc1ccc([C@H](C)C(=O)Nc2ncc(C(C)C)s2)cc1,–,-9.01%
O=C(/C=C/c1ccccc1)NCCO,–,3.85%
C=CCCCCCCCCC(=O)O,–,2.42%
O=S(=O)(O)CCSSCCS(=O)(=O)O,–,-10.7%
N#CC1(c2ccc(NC(=O)c3cccnc3NCc3ccncc3)cc2)CCCC1,–,-21.9%
CC(C)OC(=O)CCCC=CC[C@@H]1[C@H](C=C[C@@H](O)COc2cccc(C(F)(F)F)c2)[C@H](O)C[C@@H]1O,–,-18.9%
COc1cccc(-c2cc(=O)c3ccccc3o2)c1N,15.5 µM (active),–
CS(=O)(=O)c1ccc(-c2cn3ccccc3n2)cc1,7.74 µM (active),–
Nc1ccc(O)c(C(=O)O)c1,–,-2.85%
O=C1C(Cl)=C(NCCN2CCOCC2)C(=O)c2ncccc21,1.73 µM (active),–
O=c1[nH]nc(Sc2ncc([N+](=O)[O-])s2)n1-c1ccc2c(c1)OCCO2,1.73 µM (active),–
COc1cc(NC(C)CCCN)c2ncccc2c1 (stereo not given),–,5.35%
CC1(C)OC2=C(C(=O)c3ccccc3C2=O)[C@H](NCc2ccccc2)[C@H]1O,3.98 µM (active),–
C[C@@H](N)c1ccc(C(=O)Nc2ccnc3[nH]ccc23)cc1,–,7.73%
COc1cc2nc(N3CCN(C(=O)C4CCCO4)CC3)nc(N)c2cc1OC (stereo not given),–,0.309%
CN(C)c1cc(NC(=O)CNC(C)(C)C)c(O)c2c1C[C@@H]1C[C@H]3[C@H](N(C)C)C(=O)C(C(N)=O)=C(O)[C@@]3(O)C(=O)C1=C2O,–,-7.78%

SMILES,Potency,"activity, negative = cytotoxicity"
O=S(=O)(O)c1ccc2nc(-c3ccccc3)[nH]c2c1,–,-7.27%
Cc1cc(O)c2c(c1)C(=O)c1cc(O)cc(O)c1C2=O,–,-12.6%
O=C(Nc1ccc(C(=O)O)c(O)c1)c1ccccc1,–,-7.98%
CCC(C)SSc1ncc[nH]1 (stereo not given),19.5 µM (active),–
CNC(=O)c1ccccc1Sc1ccc2c(/C=C/c3ccccn3)n[nH]c2c1,7.74 µM (active),–
CO[C@H]1C(=O)[C@]2(C)[C@@H](OC)C[C@H]3OC[C@@]3(OC(C)=O)[C@H]2[C@H](OC(=O)c2ccccc2)[C@]2(O)C[C@H](OC(=O)[C@H](O)[C@@H](NC(=O)OC(C)(C)C)c3ccccc3)C(C)=C1C2(C)C,–,-11.3%
CCC(C(=O)O)c1ccc(N2Cc3ccccc3C2=O)cc1 (stereo not given),–,-23.9%
Cc1ccc(C(=O)c2ccc(CC(=O)O)n2C)cc1,–,-10.8%
CN(C)CCCSc1ccccc1NC(=O)/C=C/c1ccccc1,–,-14.6%
O=C(OCc1ccccc1)c1ccc(O)cc1,–,-20.5%
NC(=O)c1cccc2[nH]c(-c3ccc([C@H]4CCCN4)cc3F)nc12,4.35 µM (active),–
O=c1oc2cc(O)ccc2s1,–,-10.4%
Nc1ncnc2c1ncn2[C@@H]1O[C@@H](CO)[C@H](O)[C@H]1O,–,-7.22% [at 23.8 µM]
CN1CC(=O)N/C1=N/C(=O)Nc1cccc(Cl)c1,–,-7.62%
[O-][n+]1ccccc1SSc1cccc[n+]1[O-],0.112 µM (active),–
O=C(O)c1cccc(-c2noc(-c3ccccc3F)n2)c1,5.48 µM (active),–
Cc1csc(NC(=O)c2sc3nc4c(c(C(F)(F)F)c3c2N)CCC4)n1,1.95 µM (active),–
N[C@H](CSC(c1ccccc1)(c1ccccc1)c1ccccc1)C(=O)O,–,-15.9%
O=C(O)c1cc([N+](=O)[O-])ccc1NCCCc1ccccc1,–,-8.18%
O=C(Oc1ccccc1)c1cccc(C(=O)Oc2ccccc2)c1,–,-3.83% [at 96.3 µM]
